Numbering of substitutions follows the chain as printed.

Common to all, as to assay: PBM; 200 nM protein, PBS
What all share (settings): dsDNA, one strand shown

The target of experiment [1] is NKX2-5 (Homo sapiens, UniProt P52952 125-210, R139K).
In experiment [2] the target is T1, NKX2-4 (Homo sapiens, UniProt Q9H2Z4 175-261, P217L).
T1 sequence: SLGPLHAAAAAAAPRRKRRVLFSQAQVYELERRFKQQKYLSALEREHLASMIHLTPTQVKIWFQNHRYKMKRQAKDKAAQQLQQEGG

Experiment [3] addresses T2, NKX2-4 (Homo sapiens, UniProt Q9H2Z4 175-261, T231S).
T2 sequence: T1 sequence with L43P, T57S

Experiment [4] has as its target T3, NKX2-4 (Homo sapiens, UniProt Q9H2Z4 175-261).
T3 sequence: T1 sequence with L43P

The target in experiment [5] is T4, NKX2-6 (Homo sapiens, UniProt A6NCS4 118-204, R150C).
T4 sequence: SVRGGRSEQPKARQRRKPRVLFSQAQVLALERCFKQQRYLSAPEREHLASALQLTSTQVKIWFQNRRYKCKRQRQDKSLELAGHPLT

Experiment [6] addresses T5, NKX2-6 (Homo sapiens, UniProt A6NCS4 118-204).
T5 sequence: T4 sequence with C33R

For experiment [7], the target named is T6, NKX2-4 (Homo sapiens, UniProt Q9H2Z4 175-261, R246Q).
T6 sequence: T1 sequence with L43P, R72Q

The target in experiment [8] is T7, NKX2-6 (Homo sapiens, UniProt A6NCS4 118-204, F151L).
T7 sequence: T4 sequence with C33R, F34L

For experiment [9], the target named is NKX3-2 (Homo sapiens, UniProt P78367 192-278, P234S).
The target in experiment [10] is NKX2-5 (Homo sapiens, UniProt P52952 125-210).
Experiment [11] addresses NKX3-2 (Homo sapiens, UniProt P78367 192-278).

Sequence of NKX2-5 (Homo sapiens, UniProt P52952 125-210) (P52952 125-210): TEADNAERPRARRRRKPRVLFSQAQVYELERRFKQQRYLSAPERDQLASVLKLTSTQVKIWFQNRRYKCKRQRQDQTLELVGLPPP
Sequence of NKX3-2 (Homo sapiens, UniProt P78367 192-278) (P78367 192-278): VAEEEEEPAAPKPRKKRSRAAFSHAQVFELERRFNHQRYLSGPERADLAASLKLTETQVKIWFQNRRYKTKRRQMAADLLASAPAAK
Sequence of NKX2-5 (Homo sapiens, UniProt P52952 125-210, R139K) (P52952 125-210 R139K): as the sequence (P52952 125-210) above, with R15K counted along it
Sequence of NKX3-2 (Homo sapiens, UniProt P78367 192-278, P234S) (P78367 192-278 P234S): as the sequence (P78367 192-278) above, with P43S counted along it

Take GGTACTTA: the binding signal is 13.1 upbm affinity estimate (log intensity, higher = more binding, comparable within an allelic series) with NKX2-5 [1]; 12.6 upbm affinity estimate (log intensity, higher = more binding, comparable within an allelic series) with NKX2-4 [2]; 13 upbm affinity estimate (log intensity, higher = more binding, comparable within an allelic series) with NKX2-4 [3]; 12.5 upbm affinity estimate (log intensity, higher = more binding, comparable within an allelic series) with NKX2-4 [4]; 12 upbm affinity estimate (log intensity, higher = more binding, comparable within an allelic series) with NKX2-6 [5]; 13.8 upbm affinity estimate (log intensity, higher = more binding, comparable within an allelic series) in the experiment with NKX2-6 [6]. Moreover, the binding signal in the experiment with NKX2-4 [7] is 13.1 upbm affinity estimate (log intensity, higher = more binding, comparable within an allelic series); with NKX2-6 [8] it was 11 upbm affinity estimate (log intensity, higher = more binding, comparable within an allelic series); with NKX3-2 [9], 12.8 upbm affinity estimate (log intensity, higher = more binding, comparable within an allelic series); with NKX2-5 [10], 12.9 upbm affinity estimate (log intensity, higher = more binding, comparable within an allelic series); in the experiment with NKX3-2 [11] it was 12.8 upbm affinity estimate (log intensity, higher = more binding, comparable within an allelic series).

CCACTTCA: the binding signal with NKX2-5 [1] was 12.9 upbm affinity estimate (log intensity, higher = more binding, comparable within an allelic series); in the experiment with NKX2-4 [2], 12.9 upbm affinity estimate (log intensity, higher = more binding, comparable within an allelic series); with NKX2-4 [3], 13.2 upbm affinity estimate (log intensity, higher = more binding, comparable within an allelic series); with NKX2-4 [4], 12.7 upbm affinity estimate (log intensity, higher = more binding, comparable within an allelic series); with NKX2-6 [5], 12 upbm affinity estimate (log intensity, higher = more binding, comparable within an allelic series); with NKX2-6 [6], 13.7 upbm affinity estimate (log intensity, higher = more binding, comparable within an allelic series). Further, the binding signal with NKX2-4 [7] is 13.4 upbm affinity estimate (log intensity, higher = more binding, comparable within an allelic series); with NKX2-6 [8] it was 11 upbm affinity estimate (log intensity, higher = more binding, comparable within an allelic series); in the experiment with NKX3-2 [9], 12.8 upbm affinity estimate (log intensity, higher = more binding, comparable within an allelic series); in the experiment with NKX2-5 [10], 12.9 upbm affinity estimate (log intensity, higher = more binding, comparable within an allelic series); with NKX3-2 [11] it was 12.8 upbm affinity estimate (log intensity, higher = more binding, comparable within an allelic series).

Consider TAAGTGTA, for which the binding signal with NKX2-5 [1] is 12.5 upbm affinity estimate (log intensity, higher = more binding, comparable within an allelic series); with NKX2-4 [2], 12.4 upbm affinity estimate (log intensity, higher = more binding, comparable within an allelic series); with NKX2-4 [3], 12.8 upbm affinity estimate (log intensity, higher = more binding, comparable within an allelic series); with NKX2-4 [4], 12.3 upbm affinity estimate (log intensity, higher = more binding, comparable within an allelic series); with NKX2-6 [5], 11.7 upbm affinity estimate (log intensity, higher = more binding, comparable within an allelic series); with NKX2-6 [6], 13.4 upbm affinity estimate (log intensity, higher = more binding, comparable within an allelic series). Further, the binding signal with NKX2-4 [7] was 12.9 upbm affinity estimate (log intensity, higher = more binding, comparable within an allelic series); with NKX2-6 [8], 10.9 upbm affinity estimate (log intensity, higher = more binding, comparable within an allelic series); in the experiment with NKX2-5 [10], 12.4 upbm affinity estimate (log intensity, higher = more binding, comparable within an allelic series).

On to CACTTGAG, for which the binding signal was 13.3 upbm affinity estimate (log intensity, higher = more binding, comparable within an allelic series) with NKX2-5 [1]; 12.9 upbm affinity estimate (log intensity, higher = more binding, comparable within an allelic series) in the experiment with NKX2-4 [2]; 13.3 upbm affinity estimate (log intensity, higher = more binding, comparable within an allelic series) with NKX2-4 [3]; 12.8 upbm affinity estimate (log intensity, higher = more binding, comparable within an allelic series) in the experiment with NKX2-4 [4]; 12.1 upbm affinity estimate (log intensity, higher = more binding, comparable within an allelic series) in the experiment with NKX2-6 [5]; 14 upbm affinity estimate (log intensity, higher = more binding, comparable within an allelic series) with NKX2-6 [6]. The binding signal is 13.5 upbm affinity estimate (log intensity, higher = more binding, comparable within an allelic series) in the experiment with NKX2-4 [7]; 11.3 upbm affinity estimate (log intensity, higher = more binding, comparable within an allelic series) with NKX2-6 [8]; 13.2 upbm affinity estimate (log intensity, higher = more binding, comparable within an allelic series) with NKX2-5 [10].

Take CCACTCAA: the binding signal was 12.5 upbm affinity estimate (log intensity, higher = more binding, comparable within an allelic series) in the experiment with NKX2-5 [1]; 12.6 upbm affinity estimate (log intensity, higher = more binding, comparable within an allelic series) in the experiment with NKX2-4 [2]; 13.1 upbm affinity estimate (log intensity, higher = more binding, comparable within an allelic series) in the experiment with NKX2-4 [3]; 12.5 upbm affinity estimate (log intensity, higher = more binding, comparable within an allelic series) in the experiment with NKX2-4 [4]; 11.8 upbm affinity estimate (log intensity, higher = more binding, comparable within an allelic series) in the experiment with NKX2-6 [5]; 13.4 upbm affinity estimate (log intensity, higher = more binding, comparable within an allelic series) with NKX2-6 [6]. For the same sequence, the binding signal is 13.1 upbm affinity estimate (log intensity, higher = more binding, comparable within an allelic series) with NKX2-4 [7]; 10.7 upbm affinity estimate (log intensity, higher = more binding, comparable within an allelic series) with NKX2-6 [8]; 12.6 upbm affinity estimate (log intensity, higher = more binding, comparable within an allelic series) with NKX3-2 [9]; 12.3 upbm affinity estimate (log intensity, higher = more binding, comparable within an allelic series) with NKX2-5 [10]; 12.7 upbm affinity estimate (log intensity, higher = more binding, comparable within an allelic series) with NKX3-2 [11].

Take AAGTACTT: the binding signal was 13.2 upbm affinity estimate (log intensity, higher = more binding, comparable within an allelic series) with NKX2-5 [1]; 12.9 upbm affinity estimate (log intensity, higher = more binding, comparable within an allelic series) in the experiment with NKX2-4 [2]; 13.3 upbm affinity estimate (log intensity, higher = more binding, comparable within an allelic series) with NKX2-4 [3]; 12.7 upbm affinity estimate (log intensity, higher = more binding, comparable within an allelic series) with NKX2-4 [4]; 12.1 upbm affinity estimate (log intensity, higher = more binding, comparable within an allelic series) with NKX2-6 [5]; 13.8 upbm affinity estimate (log intensity, higher = more binding, comparable within an allelic series) in the experiment with NKX2-6 [6]. Further, the binding signal with NKX2-4 [7] is 13.3 upbm affinity estimate (log intensity, higher = more binding, comparable within an allelic series); with NKX2-6 [8], 11.5 upbm affinity estimate (log intensity, higher = more binding, comparable within an allelic series); in the experiment with NKX3-2 [9] it was 12.6 upbm affinity estimate (log intensity, higher = more binding, comparable within an allelic series); in the experiment with NKX2-5 [10], 13 upbm affinity estimate (log intensity, higher = more binding, comparable within an allelic series); with NKX3-2 [11] it was 12.7 upbm affinity estimate (log intensity, higher = more binding, comparable within an allelic series).

Source of the values: article PMC11006913.
